# From publication PMC7862700, “An all-to-all approach to the identification of sequence-specific readers for epigenetic DNA modifications on cytosine”
# How the values were obtained:
# Assay in all cases: DAPPL (digital affinity profiling via proximity ligation, sequencing); 10 mM Tris-HCl pH 7.5, 50 mM NaCl, 1 mM DTT, 4% glycerol, room temperature, 30 min; GST-TFs on glutathione beads, 16-mer random dsDNA library, 0.1% formaldehyde crosslink after washing; high values mean tight binding
# FEV = biological target: T1, FEV (Homo sapiens, UniProt Q99581 1-238); settings: protein: recombinant; tags: N-terminal GST; dsDNA, one strand shown
# T1 sequence: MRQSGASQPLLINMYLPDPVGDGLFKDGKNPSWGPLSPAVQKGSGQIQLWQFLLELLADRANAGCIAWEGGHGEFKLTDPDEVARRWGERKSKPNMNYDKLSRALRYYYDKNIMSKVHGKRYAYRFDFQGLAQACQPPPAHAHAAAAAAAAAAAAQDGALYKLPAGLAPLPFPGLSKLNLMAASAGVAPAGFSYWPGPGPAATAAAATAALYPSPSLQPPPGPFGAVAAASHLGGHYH
# Method in brief: (§1)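 Yeast served to express human transcription factors as GST fusions, which were then captured on glutathione beads and labelled with DNA barcodes. Pooled with a tag-only sample, they were incubated with 200 nmole of a 16-mer random double-stranded DNA library for 30 min at room temperature in Tris/NaCl/DTT/glycerol buffer, washed, crosslinked with 0.1% formaldehyde, ligated by proximity, amplified by PCR and sequenced. Dividing each hexamer's read frequency for a factor by its frequency for the tag-only sample gives the binding signal.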
# ETV5 = ETV5 (Homo sapiens, UniProt P41161 1-510); settings: protein: recombinant; tags: N-terminal GST; dsDNA, one strand shown
# Method in brief: as §1
# HSF1 = HSF1 (Homo sapiens, UniProt Q00613 1-529); settings: protein: recombinant; tags: N-terminal GST; chain copies: 3; dsDNA, one strand shown
# Method in brief: as §1
# SPIC = biological target: T2, SPIC (Homo sapiens, UniProt Q8N5J4 1-248); settings: protein: recombinant; tags: N-terminal GST; dsDNA, one strand shown
# T2 sequence: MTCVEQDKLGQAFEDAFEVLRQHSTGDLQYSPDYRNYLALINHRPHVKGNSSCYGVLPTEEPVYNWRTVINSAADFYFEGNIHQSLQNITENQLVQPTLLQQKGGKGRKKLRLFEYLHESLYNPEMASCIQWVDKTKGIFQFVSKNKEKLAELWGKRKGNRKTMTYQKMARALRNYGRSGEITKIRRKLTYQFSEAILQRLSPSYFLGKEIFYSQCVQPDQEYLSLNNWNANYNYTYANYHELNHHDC
# Method in brief: as §1
# ELF4 = ELF4 (Homo sapiens, UniProt Q99607 1-663); settings: protein: recombinant; tags: N-terminal GST; dsDNA, one strand shown
# Method in brief: as §1
# ELK4 = biological target: T3, ELK4 (Homo sapiens, UniProt P28324-2 1-405); settings: protein: recombinant; tags: N-terminal GST; dsDNA, one strand shown
# T3 sequence: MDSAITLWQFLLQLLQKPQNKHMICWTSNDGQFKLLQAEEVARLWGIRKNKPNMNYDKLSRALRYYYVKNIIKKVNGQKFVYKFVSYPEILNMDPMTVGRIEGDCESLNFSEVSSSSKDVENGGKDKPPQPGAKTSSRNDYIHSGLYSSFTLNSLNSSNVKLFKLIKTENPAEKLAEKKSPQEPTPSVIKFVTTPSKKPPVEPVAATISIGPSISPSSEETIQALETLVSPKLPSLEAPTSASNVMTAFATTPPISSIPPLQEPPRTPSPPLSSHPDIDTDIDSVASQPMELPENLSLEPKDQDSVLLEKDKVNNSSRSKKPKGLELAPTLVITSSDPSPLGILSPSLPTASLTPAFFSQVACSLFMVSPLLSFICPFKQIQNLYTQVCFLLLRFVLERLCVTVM
# Method in brief: as §1
# ETV2 = biological target: T4, ETV2 (Homo sapiens, UniProt O00321 1-342); settings: protein: recombinant; tags: N-terminal GST; dsDNA, one strand shown
# T4 sequence: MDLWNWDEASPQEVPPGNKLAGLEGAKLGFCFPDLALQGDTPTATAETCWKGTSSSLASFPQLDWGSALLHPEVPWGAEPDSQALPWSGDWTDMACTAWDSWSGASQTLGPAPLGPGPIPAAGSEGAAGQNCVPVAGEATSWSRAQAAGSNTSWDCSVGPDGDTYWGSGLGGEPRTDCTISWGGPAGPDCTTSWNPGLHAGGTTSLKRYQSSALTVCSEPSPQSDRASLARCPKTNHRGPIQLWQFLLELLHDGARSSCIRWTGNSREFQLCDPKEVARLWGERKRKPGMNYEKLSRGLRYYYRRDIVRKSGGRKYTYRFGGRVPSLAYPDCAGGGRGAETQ
# Method in brief: as §1
# ELF3 = biological target: T5, ELF3 (Homo sapiens, UniProt P78545 1-371); settings: protein: recombinant; tags: N-terminal GST; dsDNA, one strand shown
# T5 sequence: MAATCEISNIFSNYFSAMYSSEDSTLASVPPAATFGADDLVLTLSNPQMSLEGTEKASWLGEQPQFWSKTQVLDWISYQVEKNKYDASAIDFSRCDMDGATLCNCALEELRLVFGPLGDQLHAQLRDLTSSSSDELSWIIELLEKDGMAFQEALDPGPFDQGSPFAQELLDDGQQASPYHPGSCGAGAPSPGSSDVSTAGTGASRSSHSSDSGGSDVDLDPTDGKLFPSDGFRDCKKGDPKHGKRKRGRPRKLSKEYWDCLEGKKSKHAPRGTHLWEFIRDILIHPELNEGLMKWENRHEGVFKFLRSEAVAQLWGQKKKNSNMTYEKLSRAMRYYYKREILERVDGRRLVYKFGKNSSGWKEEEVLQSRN
# Method in brief: as §1
# CRX = CRX (Homo sapiens, UniProt O43186 1-299); settings: protein: recombinant; tags: N-terminal GST; dsDNA, one strand shown
# Method in brief: as §1
# ETV1 = ETV1 (Homo sapiens, UniProt P50549 1-477); settings: protein: recombinant; tags: N-terminal GST; dsDNA, one strand shown
# Method in brief: as §1
# ERF = biological target: T6, ERF (Homo sapiens, UniProt P50548 1-548); settings: protein: recombinant; tags: N-terminal GST; dsDNA, one strand shown
# T6 sequence: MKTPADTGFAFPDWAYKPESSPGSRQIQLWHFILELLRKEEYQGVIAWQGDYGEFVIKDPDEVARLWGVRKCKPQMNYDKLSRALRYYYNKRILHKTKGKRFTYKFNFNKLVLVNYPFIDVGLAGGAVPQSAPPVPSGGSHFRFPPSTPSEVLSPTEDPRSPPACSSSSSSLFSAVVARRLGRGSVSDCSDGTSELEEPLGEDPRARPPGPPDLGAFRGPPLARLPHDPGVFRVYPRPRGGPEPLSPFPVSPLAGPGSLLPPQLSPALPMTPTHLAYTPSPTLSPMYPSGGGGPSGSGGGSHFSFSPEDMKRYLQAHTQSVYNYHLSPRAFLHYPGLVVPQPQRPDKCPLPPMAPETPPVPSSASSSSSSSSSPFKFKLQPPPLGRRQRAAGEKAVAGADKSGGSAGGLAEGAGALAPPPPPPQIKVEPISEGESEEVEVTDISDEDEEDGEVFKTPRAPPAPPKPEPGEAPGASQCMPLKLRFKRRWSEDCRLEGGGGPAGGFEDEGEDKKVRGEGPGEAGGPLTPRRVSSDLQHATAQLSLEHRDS
# Method in brief: as §1
# ETV3L = biological target: T7, ETV3L (Homo sapiens, UniProt Q6ZN32 1-361); settings: protein: recombinant; tags: N-terminal GST; dsDNA, one strand shown
# T7 sequence: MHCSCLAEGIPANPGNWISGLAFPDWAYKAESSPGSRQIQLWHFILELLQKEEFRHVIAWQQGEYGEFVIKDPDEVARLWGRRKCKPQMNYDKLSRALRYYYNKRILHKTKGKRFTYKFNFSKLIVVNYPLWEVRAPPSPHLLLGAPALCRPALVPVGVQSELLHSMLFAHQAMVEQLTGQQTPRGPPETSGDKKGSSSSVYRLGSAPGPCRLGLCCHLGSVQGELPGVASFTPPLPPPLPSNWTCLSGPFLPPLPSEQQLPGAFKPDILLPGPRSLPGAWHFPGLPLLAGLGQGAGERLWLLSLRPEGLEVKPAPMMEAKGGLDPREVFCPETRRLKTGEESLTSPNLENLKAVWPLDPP
# Method in brief: as §1
# ETS2 = biological target: T8, ETS2 (Homo sapiens, UniProt P15036 1-469); settings: protein: recombinant; tags: N-terminal GST; dsDNA, one strand shown
# T8 sequence: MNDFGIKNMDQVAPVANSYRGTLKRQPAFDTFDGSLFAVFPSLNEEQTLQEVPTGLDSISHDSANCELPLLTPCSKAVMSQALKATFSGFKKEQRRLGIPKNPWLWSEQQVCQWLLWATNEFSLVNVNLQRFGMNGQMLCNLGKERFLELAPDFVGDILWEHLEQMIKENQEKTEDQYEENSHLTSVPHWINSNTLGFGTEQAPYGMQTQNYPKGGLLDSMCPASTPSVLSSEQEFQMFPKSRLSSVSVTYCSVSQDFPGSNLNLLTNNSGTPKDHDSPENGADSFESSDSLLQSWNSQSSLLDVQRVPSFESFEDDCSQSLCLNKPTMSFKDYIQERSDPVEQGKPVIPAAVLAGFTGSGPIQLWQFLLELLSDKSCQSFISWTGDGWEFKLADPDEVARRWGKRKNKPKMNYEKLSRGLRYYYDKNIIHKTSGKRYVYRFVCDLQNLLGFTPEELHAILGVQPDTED
# Method in brief: as §1
# SPDEF = biological target: T9, SPDEF (Homo sapiens, UniProt O95238 1-335); settings: protein: recombinant; tags: N-terminal GST; dsDNA, one strand shown
# T9 sequence: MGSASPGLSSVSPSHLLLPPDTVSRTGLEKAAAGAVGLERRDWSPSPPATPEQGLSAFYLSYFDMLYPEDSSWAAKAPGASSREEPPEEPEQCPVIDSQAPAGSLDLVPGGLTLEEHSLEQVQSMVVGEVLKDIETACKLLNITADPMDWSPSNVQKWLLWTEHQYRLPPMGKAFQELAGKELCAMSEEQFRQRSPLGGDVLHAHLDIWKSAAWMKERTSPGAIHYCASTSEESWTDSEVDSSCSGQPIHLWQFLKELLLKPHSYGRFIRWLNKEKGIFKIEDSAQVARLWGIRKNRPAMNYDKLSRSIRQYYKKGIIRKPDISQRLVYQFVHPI
# Method in brief: as §1
# ETV7 = biological target: T10, ETV7 (Homo sapiens, UniProt Q9Y603 1-341); settings: protein: recombinant; tags: N-terminal GST; dsDNA, one strand shown
# T10 sequence: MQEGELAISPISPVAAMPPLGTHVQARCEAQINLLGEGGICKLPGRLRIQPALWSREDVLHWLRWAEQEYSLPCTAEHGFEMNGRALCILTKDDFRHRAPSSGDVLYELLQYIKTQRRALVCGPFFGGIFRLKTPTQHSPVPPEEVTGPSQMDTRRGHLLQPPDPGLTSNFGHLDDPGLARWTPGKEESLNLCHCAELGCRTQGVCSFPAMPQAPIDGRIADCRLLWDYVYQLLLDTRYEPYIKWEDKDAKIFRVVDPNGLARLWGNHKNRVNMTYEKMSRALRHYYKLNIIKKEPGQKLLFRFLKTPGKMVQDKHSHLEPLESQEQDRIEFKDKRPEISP
# Method in brief: as §1
# ELF5 = biological target: T11, ELF5 (Homo sapiens, UniProt Q9UKW6-2 1-255); settings: protein: recombinant; tags: N-terminal GST; dsDNA, one strand shown
# T11 sequence: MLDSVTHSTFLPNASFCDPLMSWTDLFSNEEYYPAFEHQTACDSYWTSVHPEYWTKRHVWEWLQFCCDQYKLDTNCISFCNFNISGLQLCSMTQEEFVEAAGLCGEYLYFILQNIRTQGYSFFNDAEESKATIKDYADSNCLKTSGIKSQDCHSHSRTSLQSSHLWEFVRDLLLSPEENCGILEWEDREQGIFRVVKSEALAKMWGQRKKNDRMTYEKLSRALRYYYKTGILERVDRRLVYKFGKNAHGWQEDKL
# Method in brief: as §1
# ETV3 = biological target: T12, ETV3 (Homo sapiens, UniProt P41162-2 1-143); settings: protein: recombinant; tags: N-terminal GST; dsDNA, one strand shown
# T12 sequence: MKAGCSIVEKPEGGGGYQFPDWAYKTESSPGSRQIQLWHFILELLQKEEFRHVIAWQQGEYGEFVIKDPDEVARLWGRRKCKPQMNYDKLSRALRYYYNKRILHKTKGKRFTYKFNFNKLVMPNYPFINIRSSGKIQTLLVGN
# Method in brief: as §1
# ETV6 = ETV6 (Homo sapiens, UniProt P41212 1-452); settings: protein: recombinant; tags: N-terminal GST; dsDNA, one strand shown
# Method in brief: as §1
# Sequence of ETV5 (P41161 whole entry): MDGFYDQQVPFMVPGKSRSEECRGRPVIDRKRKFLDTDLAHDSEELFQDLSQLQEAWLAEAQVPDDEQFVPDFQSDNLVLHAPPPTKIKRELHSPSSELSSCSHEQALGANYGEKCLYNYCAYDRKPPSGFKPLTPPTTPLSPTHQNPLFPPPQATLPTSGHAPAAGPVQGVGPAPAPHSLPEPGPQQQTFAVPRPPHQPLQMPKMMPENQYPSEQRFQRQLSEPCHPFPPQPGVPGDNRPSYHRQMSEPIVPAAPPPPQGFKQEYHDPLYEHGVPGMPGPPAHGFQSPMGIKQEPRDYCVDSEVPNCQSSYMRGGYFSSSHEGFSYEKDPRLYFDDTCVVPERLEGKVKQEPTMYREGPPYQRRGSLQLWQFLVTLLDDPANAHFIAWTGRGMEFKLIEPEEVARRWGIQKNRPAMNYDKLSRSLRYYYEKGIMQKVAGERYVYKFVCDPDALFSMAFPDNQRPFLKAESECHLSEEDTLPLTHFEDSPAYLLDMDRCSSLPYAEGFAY
# Sequence of ETV6 (P41212 whole entry): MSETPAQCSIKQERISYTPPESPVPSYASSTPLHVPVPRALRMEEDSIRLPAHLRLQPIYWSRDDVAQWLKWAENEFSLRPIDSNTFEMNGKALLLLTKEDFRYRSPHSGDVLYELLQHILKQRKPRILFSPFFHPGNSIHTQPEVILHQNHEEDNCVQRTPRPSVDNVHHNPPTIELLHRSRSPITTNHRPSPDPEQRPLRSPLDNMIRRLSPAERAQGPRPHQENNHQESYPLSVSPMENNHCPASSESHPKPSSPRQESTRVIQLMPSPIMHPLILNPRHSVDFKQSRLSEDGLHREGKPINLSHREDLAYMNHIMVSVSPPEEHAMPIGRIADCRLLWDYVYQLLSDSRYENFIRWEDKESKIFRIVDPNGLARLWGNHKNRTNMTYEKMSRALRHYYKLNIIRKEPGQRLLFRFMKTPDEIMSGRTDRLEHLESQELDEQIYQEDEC
# Sequence of HSF1 (Q00613 whole entry): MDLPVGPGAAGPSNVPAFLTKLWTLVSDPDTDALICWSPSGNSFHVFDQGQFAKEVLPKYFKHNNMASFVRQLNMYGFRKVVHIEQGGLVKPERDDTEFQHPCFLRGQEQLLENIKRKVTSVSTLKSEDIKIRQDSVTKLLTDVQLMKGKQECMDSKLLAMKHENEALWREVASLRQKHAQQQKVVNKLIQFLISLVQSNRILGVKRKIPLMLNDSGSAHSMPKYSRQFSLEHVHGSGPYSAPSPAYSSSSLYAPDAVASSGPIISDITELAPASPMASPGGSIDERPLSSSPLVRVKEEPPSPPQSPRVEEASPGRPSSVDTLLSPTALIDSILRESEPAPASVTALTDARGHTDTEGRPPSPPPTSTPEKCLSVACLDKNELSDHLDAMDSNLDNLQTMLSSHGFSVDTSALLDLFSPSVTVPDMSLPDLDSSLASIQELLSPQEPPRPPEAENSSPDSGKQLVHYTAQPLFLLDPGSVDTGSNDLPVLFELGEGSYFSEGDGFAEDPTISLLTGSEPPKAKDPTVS
# Sequence of ELF4 (Q99607 whole entry): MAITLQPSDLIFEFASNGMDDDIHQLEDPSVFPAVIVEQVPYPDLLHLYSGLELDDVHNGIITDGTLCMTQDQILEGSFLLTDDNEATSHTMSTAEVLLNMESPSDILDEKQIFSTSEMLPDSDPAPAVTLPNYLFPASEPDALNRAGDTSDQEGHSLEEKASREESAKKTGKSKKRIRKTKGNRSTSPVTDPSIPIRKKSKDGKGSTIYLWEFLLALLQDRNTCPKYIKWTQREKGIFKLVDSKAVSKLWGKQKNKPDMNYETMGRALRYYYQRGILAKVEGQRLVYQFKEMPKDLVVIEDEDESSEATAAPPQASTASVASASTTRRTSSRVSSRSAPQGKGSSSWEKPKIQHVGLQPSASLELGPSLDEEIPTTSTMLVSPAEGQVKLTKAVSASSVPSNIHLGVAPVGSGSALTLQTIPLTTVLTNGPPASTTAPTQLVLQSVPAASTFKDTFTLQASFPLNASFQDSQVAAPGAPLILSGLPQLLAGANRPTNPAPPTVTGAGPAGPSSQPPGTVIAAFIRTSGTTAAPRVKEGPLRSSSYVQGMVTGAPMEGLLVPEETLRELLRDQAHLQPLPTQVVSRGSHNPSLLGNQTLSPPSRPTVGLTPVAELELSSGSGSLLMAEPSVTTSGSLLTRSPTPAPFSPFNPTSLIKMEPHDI
# Sequence of CRX (O43186 whole entry): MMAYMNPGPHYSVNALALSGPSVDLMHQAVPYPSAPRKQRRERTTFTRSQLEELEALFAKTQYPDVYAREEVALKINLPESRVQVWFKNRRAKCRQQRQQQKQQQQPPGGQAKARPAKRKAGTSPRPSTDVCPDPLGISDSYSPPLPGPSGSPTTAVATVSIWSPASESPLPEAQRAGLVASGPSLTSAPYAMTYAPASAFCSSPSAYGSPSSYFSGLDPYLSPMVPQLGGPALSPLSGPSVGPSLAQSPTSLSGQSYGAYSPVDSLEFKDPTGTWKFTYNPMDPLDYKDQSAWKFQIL
# Sequence of ETV1 (P50549 whole entry): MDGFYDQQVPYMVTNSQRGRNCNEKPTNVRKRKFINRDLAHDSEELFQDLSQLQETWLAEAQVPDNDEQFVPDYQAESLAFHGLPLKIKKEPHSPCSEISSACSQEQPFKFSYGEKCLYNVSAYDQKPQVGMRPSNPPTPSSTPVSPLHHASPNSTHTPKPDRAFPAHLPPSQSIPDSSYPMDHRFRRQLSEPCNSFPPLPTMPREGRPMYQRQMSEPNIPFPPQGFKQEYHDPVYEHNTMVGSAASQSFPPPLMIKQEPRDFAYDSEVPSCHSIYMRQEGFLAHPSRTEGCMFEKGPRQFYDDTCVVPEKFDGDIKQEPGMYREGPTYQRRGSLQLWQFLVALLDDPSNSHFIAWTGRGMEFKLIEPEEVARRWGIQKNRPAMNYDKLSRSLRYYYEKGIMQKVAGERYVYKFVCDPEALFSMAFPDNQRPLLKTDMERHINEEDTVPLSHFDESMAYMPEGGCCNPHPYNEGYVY
sequence,measurement,setting,value
AAGAAA,binding signal,FEV,"1.15 fold enrichment (6-mer frequency, TF over GST control)"
same,binding signal,ETV5,"1.19 fold enrichment (6-mer frequency, TF over GST control)"
same,binding signal,HSF1,"1.75 fold enrichment (6-mer frequency, TF over GST control)"
same,binding signal,SPIC,"1.19 fold enrichment (6-mer frequency, TF over GST control)"
same,binding signal,ELF4,"1.19 fold enrichment (6-mer frequency, TF over GST control)"
same,binding signal,ELK4,"1.18 fold enrichment (6-mer frequency, TF over GST control)"
same,binding signal,ETV2,"1.18 fold enrichment (6-mer frequency, TF over GST control)"
same,binding signal,ELF3,"1.23 fold enrichment (6-mer frequency, TF over GST control)"
same,binding signal,CRX,"1.29 fold enrichment (6-mer frequency, TF over GST control)"
same,binding signal,ETV1,"1.2 fold enrichment (6-mer frequency, TF over GST control)"
same,binding signal,ERF,"1.24 fold enrichment (6-mer frequency, TF over GST control)"
same,binding signal,ETV3L,"1.26 fold enrichment (6-mer frequency, TF over GST control)"
same,binding signal,ETS2,"1.24 fold enrichment (6-mer frequency, TF over GST control)"
same,binding signal,SPDEF,"1.09 fold enrichment (6-mer frequency, TF over GST control)"
same,binding signal,ETV7,"1.26 fold enrichment (6-mer frequency, TF over GST control)"
same,binding signal,ELF5,"1.2 fold enrichment (6-mer frequency, TF over GST control)"
same,binding signal,ETV3,"1.16 fold enrichment (6-mer frequency, TF over GST control)"
same,binding signal,ETV6,"1.22 fold enrichment (6-mer frequency, TF over GST control)"
